# Compounds with a hit are over-represented: about 7.5% of the library has one in this group of screens.
# ELG1 genotox: induces genotoxicity in HEK293T cells with luciferase-tagged ELG1; HEK293T ELG1-luciferase reporter, luminescence, 16 h; Potency, µM (highest dose often 46 µM), for the others: top-dose activity change, positive = activation, actives largely listed as activators; hit rate 1.3% among 330,000; AID 504466; note: % of control where 0% means no effect; nearly all actives have a fitted effect of over 60% in size
#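 HEK293T cells expressing luciferase-tagged ELG1 were treated with compound or DMSO for 16 hr at 37°C. Luciferase activity was then read after 30 min with ONE-Glo at room temperature; rising signal flags genetic stress.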
# SMN2 splice up: increases expression of the SMN2 splice variant; HEK293 SMN2-luciferase splicing reporter, luminescence, 30-36 h; Potency, µM (highest dose often 46.1 µM), for inactives: at the top dose activity change, positive = activation, most hits filed as activators; hit rate 2.8% among 210,000; note: % of control where 0% means no effect; nearly all actives have a fitted effect of over 55% in size
#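 HEK293 cells carry an SMN2 […]–luciferase reporter in which exon 7 inclusion puts luciferase in frame. Cells were plated 10-12 h before compound addition, then incubated 30-36 h at 37C. ONE-Glo luminescence was read; sodium butyrate at 4.5 mM final served as control.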
# Rab9 promoter act: activates the Rab9 promoter | Huh7 Rab9 promoter-luciferase reporter, luminescence, 24 h | hit rate 2.8% among 320,000 | Potency, µM (highest dose often 9.22 µM), for inactives: top-dose activation, negative = inhibition, actives largely listed as activators; note: % of control where 0% means no effect; nearly all actives have a fitted effect of over 60% in size
#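 Stable Rab9-luc Huh7, 1500 cells/well, 2 h settle; cmpd in DMSO, 24 h, 37 °C/5% CO2; luciferase reagent 10 min RT; luminescence.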
# FLuc modulator: firefly luciferase modulation, counter-screen for miR-21 project | hit rate 6.9% among 360,000 | P08659 | purified FLuc, Km substrates, luminescence inhibition | Potency, µM (top dose mostly 57.5 µM), inactives show top-dose activity change, negative = inhibition, most hits filed as inhibitors;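 note: plate controls were vehicle for no effect and reference inhibitor for full effect; nearly all actives have a fitted effect of over 55% in size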
# Target sequence (P08659 whole entry, looked up): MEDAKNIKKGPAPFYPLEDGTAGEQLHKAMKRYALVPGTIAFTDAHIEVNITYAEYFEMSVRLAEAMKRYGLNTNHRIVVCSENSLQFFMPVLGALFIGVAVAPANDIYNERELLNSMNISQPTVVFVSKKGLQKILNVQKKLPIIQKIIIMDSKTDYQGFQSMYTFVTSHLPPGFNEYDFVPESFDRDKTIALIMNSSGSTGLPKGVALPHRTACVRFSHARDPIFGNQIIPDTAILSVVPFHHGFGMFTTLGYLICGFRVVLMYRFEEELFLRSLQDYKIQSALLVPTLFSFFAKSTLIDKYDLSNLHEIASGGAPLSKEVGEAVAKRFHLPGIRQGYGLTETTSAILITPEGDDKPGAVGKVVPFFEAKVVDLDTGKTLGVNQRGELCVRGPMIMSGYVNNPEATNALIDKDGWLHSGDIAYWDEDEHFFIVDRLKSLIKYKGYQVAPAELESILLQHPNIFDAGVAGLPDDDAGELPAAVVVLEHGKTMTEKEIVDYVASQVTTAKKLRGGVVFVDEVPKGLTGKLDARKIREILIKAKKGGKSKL
#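 Purified P. pyralis luciferase, 10 nM final, with Km-level 10 uM D-luciferin and 10 uM ATP in 50 mM Tris acetate pH 7.5, 10 mM Mg acetate, 0.01% Tween-20, 0.05% BSA; 6-point qHTS titration about 60 µM downward; luminescence read.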
# NPC1 prom act: activates the NPC1 promoter. Huh7 NPC1 promoter luciferase reporter, 24 h. Potency, µM (doses to about 9.22 µM), for inactives: at the top dose activation, actives largely listed as activators. hit rate 2.4% among 320,000; note: % of control where 0% means no effect; nearly all actives have a fitted effect of over 60% in size
#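 Cells: Huh7 expressing luciferase under the NPC1 promoter, 1500/well. Seeded 2 h, compound added, incubated 24 h at 37 °C. Luciferase reagent, 10 min ambient, then luminescence.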
# Luc counter: counter-screen: inhibitors of Kinase-Glo firefly luciferase; Q27757; Kinase-Glo luciferase, ATP luminescence, 8 min; Potency, µM (highest dose often 38.3 µM), for the others: at the top dose activity change, negative = inhibition, hits mostly inhibitors; hit rate 0.28% among 200,000; AID 1379; note: % is set by controls: 0 for no effect and ±100 for the full control effect; nearly all actives have a fitted effect of over 60% in size
#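 Kinase-Glo luciferase light output from ATP and luciferin was measured with 10 uM ATP, within the enzyme's linear range. Buffer: 50 mM imidazole pH 7.2, 50 mM KCl, 7 mM MgCl2, 0.01% Tween 20, 0.05% BSA; luminescence read after 8 min at ambient temperature.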
# * = called active by the depositor; ? = inconclusive; nt = no result shown; [ ] = dose if it differs, or a comment. Calls come from the whole dose curve; as a rule, active = well fitted curve in the direction sought with a large enough effect; inconclusive = small, poorly fitted or top-dose-only effect, or another doubt; inactive = no such curve, though single readings can be large; an effect the other way counts as inactive or inconclusive. Potency is the fitted concentration of half-maximal effect.
SMILES,ELG1 genotox,SMN2 splice up,Rab9 promoter act,FLuc modulator,NPC1 prom act,Luc counter
CCOc1cc(-c2cc(-c3ccccc3)nc(N)c2C#N)ccc1O,?,?,-3%,-18%,-1%,4%
COc1ccc(/C=N/Nc2nc(-c3cccnc3)nc3ccccc23)c(OC)c1,-10%,nt,1%,2.4µM*,1%,nt
COc1cc(-c2nc3cnccn3c2Nc2ccc(C)cc2)ccc1O,13µM*,18µM*,-3%,-9%,1%,19%
c1ccc2c(c1)Nc1cc3ccccc3cc1S2,10%,nt,3.5µM*,-27%,3.2µM*,nt
O=C(NC1CCCC1)c1cc(-c2ccccc2O)on1,15µM*,nt,6%,4.8µM*,13%,nt
Nc1cc(N)nc(SCCOc2ccccc2F)n1,?,13µM*,?,?,28%,-1%
CC1(C)Cc2c(sc(NC(=O)c3ccco3)c2C(=O)O)CO1,?,?,?,6.7µM*,?,-9%
CCCOc1ccc(C2c3c(-c4ccccc4O)n[nH]c3C(=O)N2CCc2ccccc2)cc1OCC (stereo unspecified),nt,4%,nt,-1%,nt,nt
COc1ccccc1/C=C/c1nc2ccccc2n1C(C)C,nt,?,nt,3.4µM*,nt,nt
CCOc1ccc(-c2cn3ccccc3n2)cc1,?,0.89µM*,?,0.54µM*,?,8.9µM*
COc1ccc(/C=N/N2C(=O)c3ccccc3C2=O)cc1,-4%,-1%,-1%,2.1µM*,1%,14µM*
COC(=O)c1c(-c2cccnc2)csc1NC(=O)c1ccc2c(c1)OCO2,2.9µM*,nt,1.6µM*,1.3µM*,2.5µM*,nt
COc1ccc(Cn2c(/C=C/c3ccccc3)nc3ccccc32)cc1,?,?,1.3µM*,0.85µM*,2.5µM*,?
Cc1ccccc1-c1noc(-c2ccccc2C(=O)O)n1,14%,nt,17%,19µM*,19%,nt
COc1ccc2c(C)c(CCC(=O)NCCc3ccccc3OC)c(=O)oc2c1,nt,-1%,nt,-2%,nt,nt
O=C(NC1CCCCC1)c1cc(-c2ccccc2Cl)on1,21µM*,nt,2.8µM*,?,?,nt
Cc1nnc(NCc2ccccc2)c2c1nnn2Cc1ccccc1Cl,nt,7%,nt,-1%,nt,nt
N/C(=N\OC(=O)c1cccc([N+](=O)[O-])c1)c1cccnc1,9%,-3%,4%,?,-2%,0%
CC(C)CC(=O)NC1(C(F)(F)F)C(=O)Nc2c1c(=O)[nH]c(=O)n2-c1ccccc1 (stereo unspecified),nt,?,nt,3%,nt,nt
Cc1nc(C)c(-c2csc(Nc3cccnc3)n2)s1,?,?,16%,12µM*,11%,-2%
CCc1ccc(S(=O)(=O)NCc2nc3cccnc3n2Cc2ccccc2Cl)cc1,nt,nt,nt,2%,nt,nt
COc1ccccc1CN(C)C(=O)c1cccc(S(=O)(=O)N2CCCc3ccccc32)c1,-9%,nt,-6%,2%,-3%,nt
COc1cccc(NC(=O)c2ccc3c(c2)OCO3)c1,6.5µM*,nt,0.45µM*,2.7µM*,0.5µM*,nt
COc1cccc(NC(=O)C(=O)NCC(c2cccnc2)N2CCN(c3ccccc3)CC2)c1 (stereo unspecified),nt,nt,nt,-11%,nt,nt
Cc1cc(C(=O)NCc2ccccc2)c2c(C)nn(-c3cccc(F)c3)c2n1,nt,nt,nt,-10%,nt,nt
SMILES,ELG1 genotox,SMN2 splice up,Rab9 promoter act,FLuc modulator,NPC1 prom act,Luc counter
Cc1ccc(CNC(=O)CCS(=O)(=O)c2cc3c4c(c2)CCN4C(=O)CC3)cc1,nt,nt,nt,2%,nt,nt
Cc1cc(/C=C(\C#N)C(=O)NCc2ccco2)c(C)n1C1CCCC1,?,-1%,?,6µM*,?,-4%
COc1ccc(OC)c(S(=O)(=O)N/N=C\c2ccc3c(c2)OCO3)c1,?,nt,21%,9.5µM*,26%,nt
CC(C)Oc1ccc(C(=O)NCc2cccs2)cc1,?,22%,?,13µM*,30%,-2%
CSc1ccccc1C(=O)Nc1ncc(C)s1,14%,-6%,-1%,?,-1%,10%
COc1ccc(C(=O)c2cn(Cc3ccccc3F)c3cc4c(cc3c2=O)OCCO4)cc1OC,nt,0%,nt,-11%,nt,nt
CCOc1ccc(-n2nc(CO)c(C(=O)NCCCc3ccccc3)n2)cc1,nt,-1%,nt,5.4µM*,nt,nt
O=C(NCCc1csc(-c2cccnc2)n1)c1ccccc1Br,-5%,nt,-2%,17µM*,1%,nt
Cc1cccc(N(C)S(=O)(=O)c2nnc(NC(=O)C(C)Oc3ccccc3)s2)c1 (stereo unspecified),nt,nt,nt,4.8µM*,nt,nt
O=C(CCl)N=c1sccn1Cc1ccccc1Cl,-7%,nt,-54%,0%,-52%,nt
Nc1c(-c2ccc(Cl)cc2)cnn1-c1cccc(C(F)(F)F)c1,7%,-11%,?,?,?,-1%
O=C(Nc1ccccn1)c1ccc(-c2ccccc2)cc1,?,nt,0.089µM*,0.21µM*,0.1µM*,nt
O=C(Cc1cccc2ccccc12)Nc1cccnc1,9%,-16%,-4%,4%,-3%,-4%
COc1cc(/C=C(/C#N)c2nc(-c3cc4ccccc4oc3=O)cs2)cc([N+](=O)[O-])c1O,-1%,nt,-1%,12µM*,-2%,nt
Cc1nc(C(=O)N/N=C/c2[nH]ncc2Br)cs1,6%,nt,11%,-14%,13%,nt
CCc1cc2c(=O)n(-c3ccccc3)cnc2s1,7%,7%,6%,-10%,-3%,8%
O=C1CCc2ccc(NS(=O)(=O)c3ccc(F)cc3)cc2N1,18µM*,?,13%,-5%,0%,1%
CCC(C(=O)O)n1nnc(-c2ccc(OCc3ccccc3)c(OC)c2)n1 (stereo unspecified),-2%,nt,15%,6%,-2%,nt
C=CCOc1ccc(C2c3c(oc4ccccc4c3=O)C(=O)N2CCCN2CCOCC2)cc1 (stereo unspecified),7%,4%,0%,4%,-3%,0%
Clc1ccc(-c2cn3c(n2)-c2ccccc2C3)cc1Cl,?,1µM*,2.5µM*,0.85µM*,3.5µM*,?
CC1=C(C(=O)Nc2ccc(Cl)cc2)C(c2cccs2)n2nc(SCc3cccc(C)c3)nc2N1 (stereo unspecified),nt,2%,nt,-3%,nt,nt
CCCCSCCCNC(=O)c1c[nH]c2ccc(S(=O)(=O)Nc3cccc(OC)c3)cc2c1=O,nt,nt,nt,-18%,nt,nt
O=C(Cn1cnc2sc(-c3ccccc3)cc2c1=O)N1CCOCC1,3%,24%,-2%,-11%,6%,-1%
COCCn1c(SCC(=O)NC(=O)NC2CCCC2)nc2ccccc2c1=O,-4%,nt,-5%,-1%,1%,nt
Cc1cc(NC(=O)c2ccccc2C)ccc1NC(=O)c1ccccc1Cl,-5%,nt,16%,?,14%,nt
CC(=O)N/N=c1\sc2ccccc2n1C,-7%,2%,21%,2%,-4%,2%
